High-throughput results (PubChem)
In the library only some 9.9% were active in any assay of this set; here they are far more common.
ALDH1A1 inh: ALDH1A1 (human) enzyme inhibition; 220,000 compounds, 7.3% hits; Purified ALDH1A1, NADH fluorescence, propionaldehyde substrate; P00352; Potency, µM (titrated, usually from 75.3 µM), for inactives: at the top dose activity, negative = inhibition, usual class: inhibitors;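 note: plate controls were no enzyme wells and a reference inhibitor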
Target sequence (P00352 whole entry, looked up): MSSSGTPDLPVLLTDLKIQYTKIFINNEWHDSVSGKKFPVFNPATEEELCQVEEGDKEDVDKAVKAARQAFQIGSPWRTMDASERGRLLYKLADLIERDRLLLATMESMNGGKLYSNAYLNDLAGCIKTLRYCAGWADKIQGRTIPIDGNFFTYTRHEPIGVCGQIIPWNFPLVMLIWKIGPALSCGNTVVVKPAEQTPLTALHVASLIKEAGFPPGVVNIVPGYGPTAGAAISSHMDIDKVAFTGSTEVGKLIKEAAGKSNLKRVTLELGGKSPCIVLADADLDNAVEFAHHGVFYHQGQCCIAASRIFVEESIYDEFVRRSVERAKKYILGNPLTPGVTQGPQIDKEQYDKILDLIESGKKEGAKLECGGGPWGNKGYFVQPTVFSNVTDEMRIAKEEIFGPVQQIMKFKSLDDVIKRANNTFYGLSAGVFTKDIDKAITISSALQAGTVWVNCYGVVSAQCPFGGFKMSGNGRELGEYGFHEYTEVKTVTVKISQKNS
Tau fibril ThT: inhibitors of human tau fibril formation, thioflavin T binding. 270,000 compounds, 2.1% hits. AID 1460. Potency, µM (top dose mostly 57.4 µM), for the others: at the highest dose activity, negative = inhibition, actives largely listed as inhibitors. P10636. recombinant tau K18 P301L, heparin-induced fibrillization, ThT fluorescence; active = well fitted curve in the direction sought with a large enough effect; inconclusive = small, poorly fitted or top-dose-only effect, or another doubt; inactive = no such curve, though single readings can be large; an effect the other way counts as inactive or inconclusive; note: nearly all actives have a fitted effect of over 55% in size
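Heparin-induced (20 uM) aggregation of recombinant human K18 P301L tau, 15 uM unlabeled with 0.24 uM labeled, pH 7 acetate buffer, 6 hr at 37 C with compound. Fibrils quantified by 30 uM ThT fluorescence after 1 hr ambient incubation.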
Tau FP inhib: tau fibrillization inhibition (FP) | 280,000 compounds, 0.39% hits | K18 P301L tau heparin fibrillization, Alexa594 FP, 6 h | Potency, µM (titrated, usually from 57.7 µM), inactives show at the highest dose activity, negative = inhibition, usual class: inhibitors; active = well fitted curve in the direction sought with a large enough effect; inconclusive = small, poorly fitted or top-dose-only effect, or another doubt; inactive = no such curve, though single readings can be large; an effect the other way counts as inactive or inconclusive; note: nearly all actives have a fitted effect of over 55% in size
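Human tau K18 […] P301L fragment, 15 uM unlabeled plus 0.24 uM Alexa 594-labeled tau (final), with compound and 20 uM heparin in 100 mM sodium acetate pH 7; 6 hr at 37 C, then Alexa 594 FP read.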
Tau fluor counter: counter-screen for tau fibril formation inhibitors; tau K18 P301L (four-repeat tau fragment) Alexa594 fluorescence, heparin fibrillization; Potency, µM (top dose mostly 57.7 µM), for the others: top-dose activity change, negative = decrease; 280,000 compounds, 0.93% hits; AID 1463; active = well fitted curve in the direction sought with a large enough effect; inconclusive = small, poorly fitted or top-dose-only effect, or another doubt; inactive = no such curve, though single readings can be large; an effect the other way counts as inactive or inconclusive; note: nearly all actives have a fitted effect of over 55% in size
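Human K18 P301L tau (15 uM unlabeled plus 0.24 uM Alexa 594-labeled, final) in 100 mM sodium acetate pH 7 was mixed with compound and 20 uM heparin and incubated 6 hr at 37 C.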
KDM4E inh: inhibitors of human JMJD2E histone demethylase; B2RXH2; JMJD2E catalytic domain, FDH-coupled NADH fluorescence (FDH is formaldehyde dehydrogenase); Potency, µM (titrated, usually from 57.1 µM), for inactives: at the highest dose activity change, negative = inhibition, most hits filed as inhibitors; 230,000 compounds, 1.6% hits; AID 2147;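 note: 0% = wells with enzyme and -100% = buffer wells without enzyme; nearly all actives have a fitted effect of over 50% in size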
HPGD inh: inhibitors of human 15-hydroxyprostaglandin dehydrogenase (HPGD); P15428; purified HPGD, NADH fluorescence kinetic, PGE2 substrate; Potency, µM, for the others: at the highest dose activity change, negative = inhibition, hits mostly inhibitors; 150,000 compounds, 4.3% hits
Target sequence (P15428 whole entry, looked up): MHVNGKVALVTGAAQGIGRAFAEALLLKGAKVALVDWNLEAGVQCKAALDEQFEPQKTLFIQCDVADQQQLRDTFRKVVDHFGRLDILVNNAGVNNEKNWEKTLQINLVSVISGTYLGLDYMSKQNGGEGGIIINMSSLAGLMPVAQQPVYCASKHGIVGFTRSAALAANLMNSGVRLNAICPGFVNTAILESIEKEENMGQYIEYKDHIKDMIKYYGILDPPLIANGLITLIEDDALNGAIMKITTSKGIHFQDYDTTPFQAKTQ
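20 nM HPGD preincubated 15 min at room temperature with compound in 50 mM Tris-HCl pH 8, 0.01% Tween 20. Started with 1 mM NAD+ and 30 uM prostaglandin E2; NADH fluorescence (360/450 nm) read 5 times over 30-s intervals, last minus first.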
Starred values were filed as active, the others as inactive; [ ] = remark or other dose. Unless noted, calls come from the whole dose curve; as a rule, active = well fitted inhibition curve with a large enough effect (not every such curve was filed as active); inconclusive = small, poorly fitted or top-dose-only effect, or another doubt; inactive = no such curve, though single readings can be large or run the other way. Unless noted, % is set by controls: 0 for no effect and ±100 for the full control effect; potency is the fitted concentration of half-maximal effect.

What do the screens show for `Cc1ccc(C(=O)CSc2nnc(-c3ccco3)n2Cc2ccccc2)cc1`?
ALDH1A1 inh: 0%; Tau fibril ThT: -19%; Tau FP inhib: -8%; Tau fluor counter: -6%; KDM4E inh: 0%; HPGD inh: -20%

How did COc1cccc(-c2ccc(SCC(=O)N3CCc4ccccc43)nn2)c1 do in these assays?
ALDH1A1 inh: 20µM*; Tau fibril ThT: inconclusive; Tau FP inhib: -8%; Tau fluor counter: -23%; KDM4E inh: -1%; HPGD inh: -22%

What do the screens show for `CCc1ccc(C(c2ccccc2)c2c[nH]c3ccc(C)cc23)s1` (centres undefined)?
Tau fibril ThT: 13µM*; Tau FP inhib: inconclusive; Tau fluor counter: 10µM*[quencher]

Results for CCOC(=O)c1c(-c2cccc([N+](=O)[O-])c2)csc1N ?
ALDH1A1 inh: inconclusive; Tau fibril ThT: inconclusive; Tau FP inhib: 7%; Tau fluor counter: 22µM*[quencher]; KDM4E inh: -8%; HPGD inh: -14%

Results for Oc1c(N=NC(=S)Nc2ccccc2F)c2ccccc2n1Cc1ccc(F)cc1 ?
ALDH1A1 inh: 16µM*; Tau fibril ThT: inconclusive; Tau FP inhib: 9%; Tau fluor counter: inconclusive; KDM4E inh: 4%

How did CC1(C)Cc2nc3sc4c(SCC(=O)NCc5ccco5)ncnc4c3cc2CO1 do in these assays?
ALDH1A1 inh: 8.9µM*; Tau fibril ThT: inconclusive; Tau FP inhib: inconclusive; Tau fluor counter: -11%; KDM4E inh: inconclusive; HPGD inh: 14µM*

What do the screens show for `COc1ccccc1-n1c(SCC(=O)Nc2ccc(F)cc2)nc2c(c1=O)SCC2`?
ALDH1A1 inh: 11µM*; Tau fibril ThT: -14%; Tau FP inhib: 6%; Tau fluor counter: -24%; KDM4E inh: -7%; HPGD inh: -16%

How did O=C(NCc1cccnc1)NC1CC(=O)N(c2ccc3c(c2)OCCO3)C1 (centres undefined) do in these assays?
ALDH1A1 inh: 7%; Tau fibril ThT: -8%; Tau FP inhib: 5%; Tau fluor counter: -4%; KDM4E inh: 1%

How did O=C(CN1C(=O)C2(SCC(=O)N2c2ccccc2)c2ccccc21)Nc1ccccc1C(F)(F)F (centres undefined) do in these assays?
Tau fibril ThT: -4%; Tau FP inhib: -1%; Tau fluor counter: -9%

What do the screens show for `CCOC(=O)C(NC(C)=O)(Nc1ccc(S(=O)(=O)Nc2cc(C)nc(C)n2)cc1)C(F)(F)F` (centres undefined)?
ALDH1A1 inh: 14µM*; Tau fibril ThT: -5%; Tau FP inhib: -9%; Tau fluor counter: -8%; KDM4E inh: 9%; HPGD inh: 4%

What do the screens show for `Cc1cccc(NC2=NCC(=O)N2Cc2ccccc2)c1`?
ALDH1A1 inh: 25µM*; Tau fibril ThT: -8%; Tau FP inhib: 8%; Tau fluor counter: 1%; KDM4E inh: -4%; HPGD inh: -10%

Results for Cc1ccc(C(=O)NC2(O)C(=O)c3ccccc3C2=O)cc1C ?
Tau FP inhib: 4µM*; Tau fluor counter: -11%; KDM4E inh: 14µM*

Results for Cc1nc(Cl)c2c(n1)NC1=C(O2)C(=O)CCC1 ?
ALDH1A1 inh: -1%; Tau fibril ThT: inconclusive; Tau FP inhib: -8%; Tau fluor counter: -1%; KDM4E inh: -28%; HPGD inh: -7%

What do the screens show for `CN(C)c1nc(-c2ccoc2)nc2ccccc12`?
ALDH1A1 inh: -10%; Tau fibril ThT: inconclusive; Tau FP inhib: -6%; Tau fluor counter: -13%; KDM4E inh: -21%; HPGD inh: -1%

Results for COC(=O)c1cc(NC(=O)CSc2nc(C)cc(=O)[nH]2)cc(C(=O)OC)c1 ?
ALDH1A1 inh: 1%; Tau fibril ThT: 1%; Tau FP inhib: 8%; Tau fluor counter: 2%; KDM4E inh: 4%; HPGD inh: 14µM*

Results for NCCC1CCCC(CCN)N1 (centres undefined) ?
ALDH1A1 inh: 6%; Tau fibril ThT: -4%; Tau FP inhib: 5%; Tau fluor counter: 2%; KDM4E inh: -6%; HPGD inh: 4%

How did Cc1ccc(C)c(N2CCN(C(=O)c3cc(S(=O)(=O)N4CCCC4)c[nH]3)CC2)c1 do in these assays?
Tau fibril ThT: -10%; Tau FP inhib: 6%; Tau fluor counter: -13%

How did CN=C(NC#N)Nc1ccc(C2=NNC(=O)C[C@@H]2C)cc1 do in these assays?
ALDH1A1 inh: inconclusive; Tau fibril ThT: -8%; Tau FP inhib: -7%; Tau fluor counter: -7%; KDM4E inh: inconclusive; HPGD inh: -17%

Results for Cc1cc(-c2nnc(CCC(=O)NC(C)c3ccc(F)cc3)o2)no1 (centres undefined) ?
ALDH1A1 inh: 14%; Tau fibril ThT: 3%; Tau FP inhib: 0%; Tau fluor counter: -1%; KDM4E inh: 9%

How did O=C(CCCCCCN1C(=O)c2ccccc2C1=O)NC1CCCCC1 do in these assays?
ALDH1A1 inh: -3%; Tau fibril ThT: -5%; Tau FP inhib: -5%; Tau fluor counter: -1%; KDM4E inh: -6%; HPGD inh: 4.5µM*

What do the screens show for `Cc1ccc(-c2nnc(-c3ccccc3)c(-c3ccccc3)n2)cc1`?
ALDH1A1 inh: inconclusive; Tau fibril ThT: -18%; Tau FP inhib: -1%; Tau fluor counter: -23%; KDM4E inh: 5%; HPGD inh: -8%

What do the screens show for `O=C(CCCOc1ccccc1)Nc1nc2ccccc2[nH]1`?
ALDH1A1 inh: 8%; Tau fibril ThT: -8%; Tau FP inhib: -2%; Tau fluor counter: -10%; KDM4E inh: -3%

How did CCOc1ccc(C(=O)OCc2nnc(-c3cccs3)o2)cc1OC do in these assays?
ALDH1A1 inh: 1%; Tau fibril ThT: inconclusive; Tau FP inhib: 0%; Tau fluor counter: -8%; KDM4E inh: 0%; HPGD inh: 25µM*

Results for CC(C)OC(=O)CCCNc1ccc([N+](=O)[O-])cc1[N+](=O)[O-] ?
ALDH1A1 inh: inconclusive; Tau fibril ThT: -16%; Tau FP inhib: 2%; Tau fluor counter: -15%; KDM4E inh: 4%; HPGD inh: -20%

How did Cc1ccc(OCc2nn3c(-c4ccco4)nnc3s2)cc1 do in these assays?
ALDH1A1 inh: -12%; Tau fibril ThT: inconclusive; Tau FP inhib: 0%; Tau fluor counter: -11%; KDM4E inh: -3%

How did Cc1cc(N2CCC(C)CC2)nc(SCC(=O)c2ccccc2)n1 do in these assays?
ALDH1A1 inh: 14µM*; Tau fibril ThT: inconclusive; Tau FP inhib: -2%; Tau fluor counter: -18%; KDM4E inh: -2%; HPGD inh: -10%
